Source: PubChem BioAssay (NCATS)
Inconclusive results are not listed. Where a call stands in place of a potency, no number is given. Active and inactive are the calls of the source. Calls follow the shape of the dose curve; as a rule, active = well fitted curve in the direction sought with a large enough effect; inconclusive = small, poorly fitted or top-dose-only effect, or another doubt; inactive = no such curve, though single readings can be large; an effect the other way counts as inactive or inconclusive.

Assays:
[1] = system: MCC-13; test: qHTS assay to identify novel small-molecules to repurpose for Merkel cell carcinoma treatment (AID 1296009); settings: MCC and control cell lines, CellTiter-Glo viability, 72 h; series mostly up to 46 µM; also: nearly all actives have a fitted effect of over 60% in size
Summary of the method: (§1)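 After compound transfer in DMSO, plates were kept 72 hr at 37 degree celsius. Luminescent ATP signal from CellTiter-Glo served as viability measure, normalized against DMSO and no-cell controls.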

[2] = system: MCC-26; test: as above; settings: MCC and control cell lines, CellTiter-Glo viability, 72 h; series mostly up to 46 µM
Summary of the method: as §1

[3] = system: MKL-1; test: as above; settings: MCC and control cell lines, CellTiter-Glo viability, 72 h; series mostly up to 46 µM
Summary of the method: as §1

[4] = system: MKL-2; test: as above; settings: MCC and control cell lines, CellTiter-Glo viability, 72 h; series mostly up to 46 µM
Summary of the method: as §1

[5] = system: UISO; test: as above; settings: MCC and control cell lines, CellTiter-Glo viability, 72 h; series mostly up to 46 µM
Summary of the method: as §1

[6] = system: WaGa; test: as above; settings: MCC and control cell lines, CellTiter-Glo viability, 72 h; series mostly up to 46 µM
Summary of the method: as §1

[7] = system: C33A; test: Primary qHTS to identify gynecologic anti-cancer compounds using libraries of approved drugs and bioactive compounds (AID 1345084); settings: Gynecologic cancer cell panel viability, ATPlite luminescence, 48 h; series mostly up to 57.5 µM; also: nearly all actives have a fitted effect of over 55% in size; also: potency is read from the fitted curve at half-maximal effect
Summary of the method: (§2)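 Five-concentration response, 48 h; readout is ATP-driven luciferase luminescence.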

[8] = system: CAOV3; test: as above; settings: Gynecologic cancer cell panel viability, ATPlite luminescence, 48 h; series mostly up to 57.5 µM
Summary of the method: as §2

[9] = system: CASKI; test: as above; settings: Gynecologic cancer cell panel viability, ATPlite luminescence, 48 h; series mostly up to 57.5 µM
Summary of the method: as §2

[10] = system: Es-2; test: as above; settings: Gynecologic cancer cell panel viability, ATPlite luminescence, 48 h; series mostly up to 57.5 µM
Summary of the method: as §2

[11] = system: HeLa; test: as above; settings: Gynecologic cancer cell panel viability, ATPlite luminescence, 48 h; series mostly up to 57.5 µM
Summary of the method: as §2

[12] = system: Hek293T; test: as above; settings: Gynecologic cancer cell panel viability, ATPlite luminescence, 48 h, control line for the selectivity index; series mostly up to 57.5 µM
Summary of the method: as §2

[13] = system: JEG-3; test: as above; settings: Gynecologic cancer cell panel viability, ATPlite luminescence, 48 h; series mostly up to 57.5 µM
Summary of the method: as §2

[14] = system: OV90; test: as above; settings: Gynecologic cancer cell panel viability, ATPlite luminescence, 48 h; series mostly up to 57.5 µM
Summary of the method: as §2

[15] = system: PA-1; test: as above; settings: Gynecologic cancer cell panel viability, ATPlite luminescence, 48 h; series mostly up to 57.5 µM
Summary of the method: as §2

[16] = system: SKOV3; test: as above; settings: Gynecologic cancer cell panel viability, ATPlite luminescence, 48 h; series mostly up to 57.5 µM
Summary of the method: as §2

[17] = system: Tov-21-G; test: as above; settings: Gynecologic cancer cell panel viability, ATPlite luminescence, 48 h; series mostly up to 57.5 µM
Summary of the method: as §2

| Structure (SMILES) | Potency [1] | Potency [2] | Potency [3] | Potency [4] | Potency [5] | Potency [6] | Potency [7] | Potency [8] | Potency [9] | Potency [10] | Potency [11] | Potency [12] | Potency [13] | Potency [14] | Potency [15] | Potency [16] | Potency [17] |
| --- | --- | --- | --- | --- | --- | --- | --- | --- | --- | --- | --- | --- | --- | --- | --- | --- | --- |
| CCS(=O)(=O)N1CC(CC#N)(n2cc(-c3ncnc4[nH]ccc34)cn2)C1 | inactive | inactive | inactive | inactive | inactive | inactive | inactive | inactive | inactive | inactive | inactive | inactive | inactive | inactive | inactive |  |  |
| O=C1C[C@@H](c2ccc(O)cc2)Oc2cc(O)cc(O)c21 | inactive | inactive | inactive | inactive | inactive | inactive |  |  |  |  |  |  |  |  |  |  |  |
| O=C1NC(=O)C(c2ccccc2)(c2ccccc2)N1 | inactive | inactive | inactive | inactive | inactive | inactive | inactive | inactive | inactive | inactive | inactive | inactive | inactive | inactive | inactive | inactive | inactive |
| COc1ccc2c(Oc3ccc(NC(=O)c4c(C)n(CC(C)(C)O)n(-c5ccccc5)c4=O)cc3F)ccnc2c1 | inactive | inactive | inactive | inactive |  | inactive | inactive | inactive | inactive | inactive | inactive | inactive | inactive | inactive | inactive |  | inactive |
| NC(=O)c1cnc(-c2ccc(C3(N)CCC3)cc2)c(-c2ccccc2)c1 | inactive | inactive | inactive | inactive | inactive | inactive |  |  |  | inactive | inactive | inactive | inactive |  |  | 28.2 µM (active) |  |
| CC(C)(C)c1ccc(C(O)CCCN2CCC(C(O)(c3ccccc3)c3ccccc3)CC2)cc1 (stereo not drawn) | inactive | inactive | inactive | inactive | inactive | inactive | inactive | inactive | inactive | inactive | inactive | inactive | inactive | inactive | inactive | inactive | inactive |
| COC[C@@H](c1ccc(C(F)(F)F)cc1)N1CCN(C2(C)CCN(C(=O)c3c(C)ncnc3C)CC2)C[C@H]1C | inactive | inactive | inactive | inactive | inactive | inactive | inactive |  | inactive | inactive | inactive | inactive | inactive | inactive | inactive |  | inactive |
| COc1ccc2c(Oc3ccc(NC(=O)c4c(C)n(CC(C)(C)O)n(-c5ccccc5)c4=O)nc3)ccnc2c1 | inactive | inactive | inactive | inactive | inactive | inactive | inactive |  | inactive | inactive | inactive | inactive | inactive | inactive | 31.6 µM (active) |  |  |
| C[N+](C)(C)CC(=O)O | inactive | inactive | inactive | inactive | inactive | inactive | inactive | inactive | inactive | inactive | inactive | inactive | inactive | inactive | inactive | inactive | inactive |
| COc1ccc2cccc(CCNC(C)=O)c2c1 | inactive | inactive | inactive | inactive | inactive | inactive | inactive |  | inactive | inactive | inactive | inactive | inactive | inactive | inactive | inactive | inactive |
| CC=CC[C@@H](C)C(=O)[C@H]1C(=O)N[C@@H](C(C)C)C(=O)N(C)CC(=O)N(C)[C@@H](CC(C)C)C(=O)N[C@@H](C(C)C)C(=O)N(C)[C@@H](CC(C)C)C(=O)N[C@@H](C)C(=O)N[C@H](C)C(=O)N(C)[C@@H](CC(C)C)C(=O)N(C)[C@@H](CC(C)C)C(=O)N(C)[C@@H](C(C)C)C(=O)N1C | inactive | inactive | inactive | inactive | inactive | inactive |  |  |  |  |  |  |  |  |  |  |  |
| C[C@@H]1CCN(C(=O)CC#N)C[C@H]1N(C)c1ncnc2[nH]ccc12 | inactive | inactive | inactive | inactive | inactive | inactive |  |  |  |  |  |  |  |  |  |  |  |
| O=C(Nc1ccccc1Br)N[C@@H]1CCN(c2ccc(C(F)(F)F)cn2)C1 | inactive | inactive | inactive | inactive | inactive | inactive |  |  |  |  |  |  |  |  |  |  |  |
| O=C(NCCN1CCOCC1)c1ccc(Cl)cc1 | inactive | inactive | inactive | inactive | inactive | inactive | inactive | inactive | inactive | inactive | inactive | inactive | inactive | inactive | inactive | inactive | inactive |
